Results as given in PubChem BioAssay (EPA / NIEHS).
Activity calls are given as the source filed them. How the source made its calls: active means hit-call score of the fitted dose curve at least 0.9, where 1 is the maximum; inactive means score below 0.9.

Experiments:
[1] = ATG_PXRE_CIS: Attagene CIS-FACTORIAL HepG2 Assay for human Pregnane X Receptor Element (PXRE) (AID 2282957); details: HepG2 Attagene CIS-FACTORIAL PXRE reporter, mRNA; actives raise or lower the signal
Method in brief: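 Fluorescent capillary electrophoresis of amplified reporter cDNA gave the signal, collected 24 h after dosing HepG2 cells that held transfected cis-element reporter constructs.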

[2] = ATG_PPRE_CIS: Attagene CIS-FACTORIAL HepG2 Assay for human Peroxisome Proliferator-activated Response Element (PPRE) (AID 2282958); details: HepG2 PPRE cis-element reporter, Attagene transcription factor profiling; actives raise or lower the signal
Method in brief: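 Endogenous PPRE-driven transcription is measured in HepG2 cells carrying transfected multi-reporter constructs. Reporter transcripts are quantified by RT-PCR, HpaI digestion and capillary electrophoresis 24 h after dosing. DMSO baseline, bidirectional fit.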

[3] = ATG_RORE_CIS: Attagene CIS-FACTORIAL HepG2 Assay for human RAR-related Orphan Receptor Element (RORE) (AID 2282959); details: HepG2 Attagene cis-factorial RORE reporter, mRNA; actives raise or lower the signal
Method in brief: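 RORE reporter transcripts reflecting endogenous factor activity were read after 24 h compound exposure of transfected HepG2 cells, using reverse transcription, PCR, fluorescent labelling and capillary electrophoresis sizing. Gain or loss fitted against DMSO.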

[4] = ATG_Sox_CIS: Attagene CIS-FACTORIAL HepG2 Assay for human SRY-box transcription factor (SOX) (AID 2282960); details: HepG2 Attagene cis-factorial SOX reporter, mRNA; actives raise or lower the signal
Method in brief: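 Reporter transcripts, measured by RT-PCR and capillary electrophoresis of labelled fragments, report endogenous SOX transcription factor activity. Transiently transfected human HepG2 cells receive chemical for 24 h; changes in either direction are fitted relative to DMSO.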

[5] = molecular target: Transcription factor Sp1 (Homo sapiens) (UniProt P08047); test: ATG_Sp1_CIS: Attagene CIS-FACTORIAL HepG2 Assay for human Specificity Protein 1 (Sp1) (AID 2282961); details: HepG2 Sp1 cis-reporter transcription, actives raise or lower the signal
Transcription factor Sp1 (Homo sapiens), sequence (P08047 whole entry, looked up): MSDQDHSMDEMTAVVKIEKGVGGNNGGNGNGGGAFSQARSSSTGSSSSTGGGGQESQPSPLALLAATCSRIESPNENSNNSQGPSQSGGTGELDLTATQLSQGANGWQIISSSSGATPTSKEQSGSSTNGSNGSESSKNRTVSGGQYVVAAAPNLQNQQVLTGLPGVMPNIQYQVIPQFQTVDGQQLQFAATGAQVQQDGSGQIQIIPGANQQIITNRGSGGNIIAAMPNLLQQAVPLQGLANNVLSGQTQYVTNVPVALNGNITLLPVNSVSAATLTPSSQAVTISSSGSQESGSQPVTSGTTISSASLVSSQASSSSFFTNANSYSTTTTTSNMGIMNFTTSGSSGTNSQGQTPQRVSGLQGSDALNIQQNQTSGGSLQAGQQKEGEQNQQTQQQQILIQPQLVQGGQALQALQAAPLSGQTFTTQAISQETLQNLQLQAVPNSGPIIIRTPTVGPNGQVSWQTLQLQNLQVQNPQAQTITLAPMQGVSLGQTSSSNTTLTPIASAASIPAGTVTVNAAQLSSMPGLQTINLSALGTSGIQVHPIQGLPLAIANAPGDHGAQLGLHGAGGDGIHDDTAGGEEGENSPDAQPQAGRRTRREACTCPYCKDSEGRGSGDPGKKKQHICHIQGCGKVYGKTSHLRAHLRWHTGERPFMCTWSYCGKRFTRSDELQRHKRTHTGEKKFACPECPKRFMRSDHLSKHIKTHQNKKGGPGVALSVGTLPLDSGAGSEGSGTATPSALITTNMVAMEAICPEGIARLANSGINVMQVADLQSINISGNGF
Method in brief: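 Read-out is reporter transcript level, measured by RT-PCR and fluorescent capillary electrophoresis after 24 h chemical treatment. System: transiently transfected HepG2 cells reporting endogenous transcription factor activity; gain or loss fitted against DMSO baseline.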

[6] = ATG_SREBP_CIS: Attagene CIS-FACTORIAL HepG2 Assay for human Sterol Regulatory Element Binding (SREBP) (AID 2282962); details: HepG2 Attagene cis-factorial SREBP reporter, mRNA; actives raise or lower the signal
Method in brief: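 In this cis-format assay, HepG2 liver cells express reporters controlled by promoter elements responsive to native transcription factors. Exposure lasts 24 h; reporter mRNA fluorescence from capillary electrophoresis gives the signal, fitted bidirectionally against DMSO.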

[7] = ATG_TA_CIS: Attagene CIS-FACTORIAL HepG2 Assay for human TA Basal Promoter (AID 2282964); details: HepG2 Attagene CIS-factorial TA basal promoter reporter; actives raise or lower the signal
Method in brief: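 Background internal-marker endpoint from a 52-component HepG2 cis-reporter panel. Cells treated 24 h; reporter transcripts quantified via RT-PCR and CE fluorescence against DMSO baseline.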

[8] = molecular target: Signal transducer and activator of transcription 3 (Homo sapiens) (UniProt P40763); test: ATG_STAT3_CIS: Attagene CIS-FACTORIAL HepG2 Assay for human Signal Transducer and Activator of Transcription 3 (STAT3) (AID 2282963); details: HepG2, Attagene cis-factorial STAT3 reporter transcription; actives raise or lower the signal
Signal transducer and activator of transcription 3 (Homo sapiens), sequence (P40763 whole entry, looked up): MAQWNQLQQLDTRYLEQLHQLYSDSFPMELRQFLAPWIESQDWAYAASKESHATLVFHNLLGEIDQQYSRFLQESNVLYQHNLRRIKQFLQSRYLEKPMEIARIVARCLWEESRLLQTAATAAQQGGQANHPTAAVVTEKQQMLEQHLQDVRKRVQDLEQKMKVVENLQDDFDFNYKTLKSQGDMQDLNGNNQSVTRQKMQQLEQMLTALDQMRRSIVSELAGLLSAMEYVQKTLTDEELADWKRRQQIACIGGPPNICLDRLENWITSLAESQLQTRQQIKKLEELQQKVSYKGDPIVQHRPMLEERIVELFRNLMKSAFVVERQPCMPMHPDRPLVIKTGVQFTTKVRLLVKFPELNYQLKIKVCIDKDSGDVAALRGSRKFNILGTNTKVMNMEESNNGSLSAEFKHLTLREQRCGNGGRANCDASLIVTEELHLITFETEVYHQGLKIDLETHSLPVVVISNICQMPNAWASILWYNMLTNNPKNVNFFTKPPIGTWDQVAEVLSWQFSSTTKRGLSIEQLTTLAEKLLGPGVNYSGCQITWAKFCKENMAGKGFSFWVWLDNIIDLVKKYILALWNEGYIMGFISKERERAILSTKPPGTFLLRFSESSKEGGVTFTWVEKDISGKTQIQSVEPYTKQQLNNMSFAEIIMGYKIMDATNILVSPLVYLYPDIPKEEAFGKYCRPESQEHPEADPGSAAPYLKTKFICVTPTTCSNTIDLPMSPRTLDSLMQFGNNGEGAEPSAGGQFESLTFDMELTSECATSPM
Method in brief: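 Cis-factorial format: endogenous transcription factors in HepG2 drive transfected reporter units. After 24 h treatment, reporter RNA was reverse-transcribed, amplified, FAM-labelled and HpaI-digested before CE analysis; activity scored in both directions against DMSO.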

[9] = ATG_TCF_b_cat_CIS: Attagene CIS-FACTORIAL HepG2 Assay for human T-Cell-Factor with beta-catenin (TCF/b-cat) (AID 2282965); details: HepG2 TCF/beta-catenin cis-reporter transcription, actives raise or lower the signal
Method in brief: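 Endogenous TCF/LEF activity read as reporter transcript level via RT-PCR and capillary electrophoresis fluorescence in transfected HepG2, 24 h exposure; gain or loss of signal fitted against DMSO controls.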

Measured: AC50

CN(C)CCOC(C)(c1ccccc1)c1ccccn1 (stereo unspecified)
active: [1] 100 µM
not listed: [8] | [9]
inactive: all other assays above

ClC(c1ccccc1)(c1ccccc1)c1ccccc1
active: [1] 2.59 µM
inactive: all other assays above

Nc1c(Cl)cc(Cl)cc1[N+](=O)[O-]
active: [1] 27.7 µM
not listed: [2] | [3]
inactive: all other assays above

COC(=O)c1ccc(C)cc1C1=NC(C)(C(C)C)C(=O)N1 (stereo unspecified) (tested in a mixture with another compound)
active: [1] 15.2 µM
not listed: [2]
inactive: all other assays above

O=C1c2ccccc2C(=O)c2c(O)ccc(O)c21
inactive: [3] | [4] | [5] | [6] | [9]
active: [1] 7.05 µM

CCCCCCOC(=O)CCC
active: [1] 24.8 µM
not listed: [7]
inactive: all other assays above

O=C(O)c1cccnc1C(=O)O
not listed: [2]
inactive: all other assays above

[O-]n1ccccc1=S.[O-]n1ccccc1=S.[Zn+2]
not listed: [2]
inactive: all other assays above

CC(=O)c1c(C)c([N+](=O)[O-])c(C(C)(C)C)c([N+](=O)[O-])c1C
active: [1] 2.28 µM
inactive: all other assays above

CC(C)OCCO
not listed: [2]
inactive: all other assays above

CN(C)C(=S)SC(=S)N(C)C
active: [1] 73.8 µM | [2] 46.2 µM
inactive: all other assays above

CCC(Cl)C(Cl)C(Cl)CC(Cl)C(Cl)C(C)Cl (stereo unspecified)
active: [1] 0.885 µM
not listed: [5] | [9]
inactive: all other assays above

CCC1CCCCC1
not listed: [2]
inactive: all other assays above

CCCCCCC(CO)CCCC (stereo unspecified)
active: [1] 33.4 µM
inactive: all other assays above

COCCOC(=O)c1ccccc1C(=O)OCCOC
active: [1] 120 µM
inactive: all other assays above

C=CC(C)(O)CCC=C(C)C (stereo unspecified)
active: [1] 46.9 µM
not listed: [2] | [3]
inactive: all other assays above

CCCC(C)C(O)CC (stereo unspecified)
not listed: [1] | [2] | [5]
inactive: all other assays above

CCCCCCCC(=O)OCCCCCC
active: [1] 28.2 µM
not listed: [8]
inactive: all other assays above

COC(=O)c1ccc([N+](=O)[O-])cc1
not listed: [3]
inactive: all other assays above

IC(I)I
active: [1] 5.98 µM
not listed: [5]
inactive: all other assays above

Nc1ccc(N)c2c1C(=O)c1ccccc1C2=O
not listed: [2]
inactive: all other assays above

Cc1ccc(C)o1
inactive: all assays above

COc1ccc(COC(C)=O)cc1
inactive: [3] | [4] | [5] | [6] | [9]

CCCCCCCCN1CCCC1=O
active: [1] 26.2 µM | [8] 168 µM
not listed: [2]
inactive: all other assays above

O=CCc1ccccc1
active: [1] 9.42 µM
not listed: [2]
inactive: all other assays above

CC(C)CCOC(=O)c1ccccc1
inactive: all assays above

CCCC(C)=O
inactive: all assays above

C=C(C)C1CC=C(C)C(=O)C1 (stereo unspecified)
active: [1] 33.4 µM
not listed: [2]
inactive: all other assays above

CCC(C)=O
inactive: all assays above

COc1cc([C@@H]2c3cc4c(cc3[C@@H](O[C@@H]3O[C@@H]5CO[C@@H](C)O[C@H]5[C@H](O)[C@H]3O)[C@H]3COC(=O)[C@H]23)OCO4)cc(OC)c1O
active: [1] 35.2 µM
inactive: all other assays above

O=C1OC2(c3ccccc31)c1ccc(O)c(Br)c1Oc1c2ccc(O)c1Br
active: [1] 15.9 µM
inactive: all other assays above

COc1ccc(CCN2CCC(Nc3nc4ccccc4n3Cc3ccc(F)cc3)CC2)cc1
active: [6] 2.12 µM
not listed: [8] | [9]
inactive: all other assays above

CC1(C)COCN1
not listed: [1]
inactive: all other assays above

COC(C)(C)CC(C)=O
active: [1] 34.4 µM
not listed: [7]
inactive: all other assays above
